# Shiga toxin inh: Shiga toxin inhibition. Vero cells, Shiga toxin protein synthesis inhibition reporter. inhibition, % at 38.7 µM. 290,000 compounds, 9.2% hits. AID 2315; in the data active = inhibition mostly above about 28%, no sharp cut-off; inactive = mostly below about 43%; also: 0% is about no effect
# Pf growth 48h: P. falciparum growth inhibition at 48 hours (one generation); P. falciparum luciferase growth in erythrocytes, 48 h; Potency, µM (top dose mostly 28.7 µM), inactives show at the highest dose activity change, negative = inhibition, most hits filed as inhibitors; 310,000 compounds, 5.9% hits; also: potency is read from the fitted curve at half-maximal effect; % is scaled to controls: 0 for no effect and ±100 for the full control effect
#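 Here the parasites carry a stable luciferase gene and grow inside erythrocytes in Albumax-based RPMI medium with compound for one erythrocytic cycle. Activity is scored as loss of luminescent signal.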
# CHX counter: counter-screen hit for Shiga toxin inhibitors, cycloheximide; cell reporter, cycloheximide protein synthesis inhibition counterscreen; max response, %; 300,000 compounds, 12% hits; AID 2314; in the data active = max response mostly above about 13%, no sharp cut-off; inactive = mostly below about 14%; also: read at 38.3 µM for the half of the compounds with a filed dose; 0% is about no effect
# HCMV antiviral: human cytomegalovirus inhibition. HFF cells, HCMV-luciferase reporter, 72 h; hits give low values. activity change, negative = inhibition, % at 57.5 µM. 410,000 compounds, 4.5% hits. AID 1259415; in the data active = activity change below about -60%; inconclusive = no clear call, values can overlap the other calls; inactive = above about -39%; also: % is scaled to controls: 0 for no effect and ±100 for the full control effect
#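 Two compound doses tested in HFFs infected with HCMV-luciferase, MOI 1 PFU/cell, 72 h at 37C. Lysate luminescence read with OneGlo; data normalized against buffer-only and 10uM Salinomycin inhibitor controls.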
# HCV inhibitor: inhibitors of hepatitis C virus infection; Huh7.5.1 HCVcc-Cre infection, luciferase reporter, 44 h; Potency, µM (top dose mostly 41.8 µM), without a hit: top-dose activity change, negative = inhibition, hits mostly inhibitors; 340,000 compounds, 3.4% hits; also: potency is read from the fitted curve at half-maximal effect; % is scaled to controls: 0 for no effect and ±100 for the full control effect
#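 Luciferase read-out (15 sec integration) after a 15 min room-temperature substrate step quantifies HCVcc-Cre infection. Cells, 1,000 per well, had compound added 4 h post-plating, then virus at ~0.5 moi, and were cultured 44 h.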
# Pf growth 96h: P. falciparum growth inhibition at 96 hours. P. falciparum luciferase reporter growth, 96 h. Potency, µM (series often up to 28.7 µM), for the others: at the highest dose activity change, negative = inhibition, usual class: inhibitors. 320,000 compounds, 6.9% hits; also: potency is read from the fitted curve at half-maximal effect; % is scaled to controls: 0 for no effect and ±100 for the full control effect
#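 Parasite growth measured via integrated firefly luciferase reporter in P. falciparum. Infected erythrocytes at 2% hematocrit, 0.05% parasitemia final were treated 96 hours at 37 C under 5% CO2, and luminescence was read.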
# * marks the source's active call; other numbers are inactive results; ? = inconclusive; . = no result shown. The list is not random: actives were taken first. Their share in the collection is about 21%. Unless noted, calls follow the shape of the dose curve; as a rule, active = well fitted inhibition curve with a large enough effect; inconclusive = small, poorly fitted or top-dose-only effect, or another doubt; inactive = no such curve, though single readings can be large or run the other way.
SMILES,Shiga toxin inh,Pf growth 48h,CHX counter,HCMV antiviral,HCV inhibitor,Pf growth 96h
CCOc1ccc2[nH]cc(C(=O)O)c(=O)c2c1,10.8,7.6%,0.8,-12.0,19.7%,.
CC(C)CNC(=O)C1(C)CCCN1Cc1ccc(S(C)(=O)=O)cc1 (stereo not given),.,.,.,-101.6*,.,.
COc1ccc(Nc2c3c(nc4ccccc24)CCC3)c(OC)c1,-5.8,?,-2.8,?,?,-14.5%
CC1CN(C(=O)c2ccc(OC3CCN(Cc4ccccn4)CC3)cc2)CCN1C (stereo not given),-10.1,0.8%,-1.4,38.0,-1.1%,67.4%
Cc1cccc(N2CCN(C(=O)C3CCCN(C(=O)c4cc5sccc5n4C)C3)CC2)c1C (stereo not given),.,.,.,-21.8,.,.
Cc1ccc(C(=O)Nc2ccccc2C(=O)NCc2ccco2)cc1S(=O)(=O)N1CCCCC1,52.3*,6.57µM*,31.2*,19.6,?,47.2%
CCCCCCn1cc(CN2CC(N(C)CC)CS2(=O)=O)nn1 (stereo not given),.,.,.,-15.3,.,.
Cc1ccc(C)c(Cn2ncc3ccccc32)c1,21.7,5.3%,0.7,-9.5,4.2%,34.5%
OC(c1ccc(Cl)cc1Cl)C(Cc1cccnc1)n1cncn1 (stereo not given),-27.5,?,6.5,-14.1,11.2%,13.1µM*
S=c1[nH]nc(C2CCCCC2)n1/N=C/c1ccncc1,12.6,27.0%,1.5,-88.2*,8.2%,-4.2%
O=C(Nc1cnn(Cc2ccccc2)c1)c1nc2ncccn2n1,46.4*,84.0%,38.0*,64.4,-26.2%,2.62µM*
CC1CCN(S(=O)(=O)c2ccc3nc(N4CCN(c5ccccc5)CC4)ccc3c2)CC1,16.5,-2.6%,-6.8,?,17.2%,10.4µM*
COc1ccc(-c2nc3sc(CCNC(=O)c4cccc(C(F)(F)F)c4)c(C)n3n2)cc1,.,.,.,52.1,.,.
C[C@@H]1CN([C@H](C)CO)C(=O)CCCn2cc(nn2)CO[C@H]1CN(C)S(=O)(=O)c1cccc(F)c1,.,.,.,-6.2,.,.
COc1ccccc1N1CCN(C(=O)c2cc3c(=O)n(C)c4ccccc4c3s2)CC1,.,.,.,10.9,.,.
COc1ccc(C)cc1N(C(=O)c1snc(C(N)=O)c1N)C(C(=O)NC1CCCCC1)c1ccc(C)o1 (stereo not given),-8.4,9.28µM*,-8.0,?,?,?
CC(C)CNC(=O)/C=C/c1cccs1,24.0,62.3%,18.6*,18.2,-3.8%,?
COc1cccc(N=Cc2c(O)n(Cc3ccco3)c(=O)[nH]c2=O)c1,-3.0,-26.7%,-1.2,39.4,-3.3%,-12.6%
COc1ccc(-c2cc(C(=O)Nc3c(C)nn(Cc4ccccc4C)c3C)no2)cc1,.,.,.,-21.0,.,.
CCN(CC)S(=O)(=O)c1cccc(NC(=O)c2cccc(S(=O)(=O)N3CCCC3)c2)c1,.,9.28µM*,.,-8.7,?,11.7µM*
O=S(=O)(NCC(c1ccco1)S(=O)(=O)c1ccccc1)c1cc(F)ccc1F (stereo not given),.,.,.,-68.6*,.,.
CCc1nc(N=C(N)N)nc2ccccc12,-1.5,3.29µM*,-1.4,-82.0*,.,7.4%
O=C(NCc1ccccc1)c1ccc2nc(N3CCOCC3)sc2c1,11.0,10.9%,10.5,?,?,-1.0%
CC(=O)Nc1ccc2nc(-c3cccs3)[nH]c2c1,68.3*,82.0%,26.7*,89.1,8.6%,49.4%
CCc1nnc(NC(=O)[C@@H](NC(=O)c2cccc(S(=O)(=O)N(CC)CC)c2)C(C)C)s1,-19.4,1.65µM*,4.8,31.1,-22.2%,.
SMILES,Shiga toxin inh,Pf growth 48h,CHX counter,HCMV antiviral,HCV inhibitor,Pf growth 96h
Cc1ccc(S(=O)(=O)NC(C)C(c2cccs2)N2CCN(C)CC2)cc1 (stereo not given),-4.5,-21.4%,-4.2,-16.2,-26.2%,10.4µM*
O=C(CN1C(=O)S/C(=C/c2ccc(N3CCOCC3)cc2)C1=O)N1CCOCC1,35.6*,86.1%,17.4*,14.6,-0.9%,151.4%
CCN1CCN(Cc2nc3c(c(=O)n(C)c(=O)n3C)n2CCc2ccccc2)CC1,-11.8,4.4%,-1.7,7.5,8.1%,11.7µM*
CS(=O)(=O)N(CC(=O)N1CCN(Cc2ccccc2)CC1)c1ccccc1Br,-5.1,-4.5%,1.4,-19.2,19.6%,?
O=[N+]([O-])c1ccc(N/N=C/c2cccc(O)c2O)c(S(=O)(=O)N2CCOCC2)c1,3.5,?,-4.2,-0.4,2.82µM*,?
CCSC1=NCCN1S(=O)(=O)c1ccc(NC(C)=O)cc1,36.9,-20.6%,-3.2,0.6,8.8%,5.1%
Cc1ccc(C)c(CSc2ccc3nnc(-c4ccccn4)n3n2)c1,-20.2,13.1µM*,1.1,-22.2,?,?
CCCCOC(=O)Nc1ccc(C)c(Cl)c1,56.6*,79.9%,33.0*,86.7,-6.9%,?
O=C(C[C@H]1C/C=C\CC[C@@H](Cc2ccc(F)cc2)C(=O)O[C@H](c2ccccc2)CNC1=O)N[C@H](CO)Cc1ccccc1,.,.,.,-12.2,3.7%,.
Cc1oc2ncn(CC(C)C)c(=O)c2c1C(=O)NCCc1ccc(Cl)cc1,.,.,.,-3.2,.,.
Nc1ccc2nc(-c3ccc(O)cc3)sc2c1,.,.,.,62.1,.,.
COc1ccc(NC(=O)c2nc[nH]c2C(=O)N[C@@H](CC(C)C)C(=O)OC(C)(C)C)cc1,-1.0,10.4µM*,-3.9,-78.3*,-25.0%,?
O=C(c1ccccc1)c1cc2ccccc2o1,79.8*,101.9%,37.8*,31.3,0.5%,19.6%
CN(Cc1ccccc1)C(=O)COC(=O)c1ccc(Cl)cc1N,46.5,12.2%,28.7*,-29.2,5.9%,16.7%
O=C(/C=C/c1cccs1)NC1CCCC1,48.3*,20.8%,18.2,-25.8,10.1%,34.0%
COc1ccccc1N/N=C/c1ccc2c(c1)OCO2,44.9,5.7%,38.5*,-70.5*,1.9%,49.9%
COc1ccccc1NC(=S)N(Cc1ccco1)Cc1cc2cc(C)c(C)cc2[nH]c1=O,-10.1,13.1µM*,-0.8,-61.9*,?,2.08µM*

# From PubChem BioAssay
